High-throughput results (PubChem)
mut p53 react – re-activators of the mutant p53 pathway; SW480 PUMA-promoter luciferase, p53 mutant reactivation; activation, % at 9.98 µM; actives 1.5% (n = 28,000); AID 624151; in the data active = activation above about 52%; inconclusive = no clear call, values can overlap the other calls
ID4 SMM – ID4 (human) binding | calls only | small molecule microarray, Flag-ID4 binding, fluorescence F/B | AID 624137 | actives 1.2% (n = 31,000) | P47928; call rule not given here;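 note: a binder raises fluorescence above local background on the spot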
Target sequence (P47928 whole entry, looked up): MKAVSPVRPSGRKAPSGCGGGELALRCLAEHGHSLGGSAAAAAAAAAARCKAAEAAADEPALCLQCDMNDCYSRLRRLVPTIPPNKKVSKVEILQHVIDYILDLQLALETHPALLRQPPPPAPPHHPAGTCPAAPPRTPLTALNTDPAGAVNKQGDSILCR
STK33 kin inh – human STK33 kinase inhibition | Q9BYT3 | actives 0.44% (n = 27,000) | inhibition, % at 12.5 µM | ADP-Glo luminescence, MBP substrate; in the data active = inhibition above about 20%; inconclusive = no clear call, values can overlap the other calls
Target sequence (Q9BYT3 whole entry, looked up): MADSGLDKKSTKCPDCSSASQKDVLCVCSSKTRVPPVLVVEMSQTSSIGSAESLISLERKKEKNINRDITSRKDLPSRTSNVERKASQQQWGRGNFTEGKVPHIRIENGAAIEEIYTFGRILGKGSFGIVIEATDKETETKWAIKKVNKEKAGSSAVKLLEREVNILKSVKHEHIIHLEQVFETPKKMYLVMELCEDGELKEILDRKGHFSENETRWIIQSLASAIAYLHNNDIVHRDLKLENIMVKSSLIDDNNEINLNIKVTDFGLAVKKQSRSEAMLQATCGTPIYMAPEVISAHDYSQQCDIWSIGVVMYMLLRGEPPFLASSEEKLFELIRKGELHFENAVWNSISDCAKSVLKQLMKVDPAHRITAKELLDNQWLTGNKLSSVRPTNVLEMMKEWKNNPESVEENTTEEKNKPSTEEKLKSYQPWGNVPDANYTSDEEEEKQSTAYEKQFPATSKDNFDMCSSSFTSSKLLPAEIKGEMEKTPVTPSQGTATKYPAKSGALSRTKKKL
Of the large screens only hits and unclear results are named; the others gave an inactive call. Only some compounds are listed: those with a hit (about 2% of all), similar ones and a draw of the others.

Cc1cccnc1NC(=S)Nc1ccc(S(N)(=O)=O)cc1	mut p53 react 66.0, STK33 kin inh inconclusive
O=C(c1ccccc1Cl)n1nc(-c2ccccc2)nc1NCc1ccco1	none
CC(=O)Nc1ccc(-n2c(CCC(=O)O)ccc2-c2ccc(C)cc2)cc1	ID4 SMM active
O=c1c(O)c(-c2ccc(O)cc2)oc2cc(O)cc(O)c12	STK33 kin inh 33 (no result: mut p53 react, ID4 SMM)
CCCCC/C=C\C/C=C\CCCCCCCC(=O)NCC(=O)O	ID4 SMM active (no result: mut p53 react)
COC(=O)c1cc2cc(O)c(-c3c(O)cc4cc(C(=O)OC)oc(=O)c4c3O)c(O)c2c(=O)o1	none
Cc1cc(Cl)c(S(=O)(=O)Nc2cc(Cl)ccc2Cl)cc1OCC(N)=O	none
COc1ccc2oc(-c3cccc(NC(=O)COc4ccc(Cl)cc4)c3)nc2c1	mut p53 react 91
Cc1ccccc1-c1nc(SCC(=O)Nc2sc3c(c2C#N)CCCC3)n[nH]1	none
COc1ccc2ncc3c(c2c1)-c1cc(Cl)ccc1OC3	mut p53 react 69 (no result: STK33 kin inh)
Cn1nnnc1SCC(=O)c1ccc(O)c(O)c1	none
CN(CC(=O)Nc1ccccc1C(C)(C)C)S(=O)(=O)c1ccc(Cl)cc1	none
COc1cc2c(ccc3cc(OC)c(OC)c(O)c32)cc1O	STK33 kin inh 30 (no result: mut p53 react)
N#Cc1ccc(NC(=O)CCN2C(=O)c3ccccc3C2=O)cc1	none
COc1cc(C(=O)Nc2cccc(-c3nc4ncccc4o3)c2)cc(OC)c1OC	mut p53 react inconclusive, STK33 kin inh 30
O=C(CC1(O)C(=O)N(Cc2ccccc2)c2ccccc21)c1ccccc1[N+](=O)[O-] (centres undefined)	none
COc1ccc(NC(=C(C#N)C#N)C(F)(F)C(F)(F)F)cc1	none (no result: STK33 kin inh)
Cc1ccnc(NC(c2cccc(F)c2)c2ccc3ccc(C)nc3c2O)c1 (centres undefined)	none
COc1ccc(NC(=S)NCc2cccnc2)cc1OC	none
O=C(C[C@@H]1CC[C@@H](NS(=O)(=O)c2ccccc2)[C@H](CO)O1)NCCN1CCCCC1	none (no result: mut p53 react, STK33 kin inh)
N#Cc1c(C(F)(F)F)cc(-c2ccccc2)nc1SCCC(=O)Nc1ccccc1	none
COc1ccc(-n2c(Cn3ncc4ccccc4c3=O)n[nH]c2=S)cc1	none
CCN(CC)CCCC(C)Nc1c2ccc(Cl)cc2nc2ccc(OC)cc12 (centres undefined)	STK33 kin inh 32.8 (no result: ID4 SMM)
O=c1cc(-c2ccccc2)oc2cc(O)cc(O)c12	STK33 kin inh 33 (no result: mut p53 react, ID4 SMM)
COc1cc(O)c(CC=C(C)C)cc1C(=O)/C=C/c1ccc(O)c(CC=C(C)C)c1	none (no result: ID4 SMM)
Cc1ccc(S(=O)(=O)N(C)CC(=O)Nc2ccc(Br)cc2F)cc1	none
Cc1ccc(S(=O)(=O)N(C)CC(=O)Nc2ccccc2[N+](=O)[O-])cc1	none
C[C@@H]1CN([C@H](C)CO)C(=O)c2cc(-c3ccc(C(=O)N(C)C)cc3)cnc2O[C@H]1CN(C)C	ID4 SMM active (no result: mut p53 react, STK33 kin inh)
C=CCNC(=O)[C@@H]1[C@H]2C(=O)O[C@H](c3ccccc3)[C@H](c3ccccc3)N2[C@H](c2ccccc2OCCO)[C@@]12C(=O)Nc1ccc(C#CCCO)cc12	none (no result: mut p53 react, ID4 SMM)
Cn1c(NCc2cc(Br)ccc2O)nc2ccccc21	mut p53 react inconclusive
CN1CCN(C(=O)C2=C[C@@H](c3ccc4c(c3)OCO4)C[C@@H](OCCCCO)O2)CC1	ID4 SMM active (no result: mut p53 react, STK33 kin inh)
CC(=O)NCCCN(CCCCN(CCCNC(=O)/C=C/c1ccc(O)cc1)C(C)=O)C(=O)/C=C/c1ccc(O)cc1	STK33 kin inh 40
C[C@@H]1CN([C@H](C)CO)C(=O)c2cc(-c3ccc(C#N)cc3)cnc2O[C@H]1CN(C)Cc1ccncc1	ID4 SMM active (no result: STK33 kin inh)
Cn1c(SCC(=O)N2CCN(Cc3ccccc3)CC2)nnc1-c1ccncc1	ID4 SMM active
O=C(Cc1ccccc1)c1ccccc1C(=O)NCc1cccs1	none (no result: mut p53 react, ID4 SMM)
COc1ccc(NC(=O)c2ccc(OC(=O)CCN3C(=O)c4ccccc4C3=O)cc2)cc1	none
C[C@@H]1CN([C@@H](C)CO)C(=O)c2cc(NC(=O)CCCN(C)C)ccc2O[C@@H](C)CCCCO[C@@H]1CN(C)S(=O)(=O)c1cn(C)cn1	ID4 SMM active (no result: STK33 kin inh)
C[C@@H]1C[C@H]2OCC3=CCC[C@H]([C@]1(CC(O)c1ccoc1)C(=O)O)[C@]32CO (some centres undefined)	none (no result: mut p53 react, ID4 SMM)
O=C(CN1C(=O)c2ccccc2S1(=O)=O)Nc1cc(C(F)(F)F)ccc1Cl	none
COc1ccccc1-n1c(SCC(N)=O)nc2ccc(I)cc2c1=O	none
CCc1ccc2oc(-c3cccc(NC(=O)COc4ccccc4)c3)nc2c1	mut p53 react 82.0
Cc1ccc(-c2nc3ccccc3[nH]2)cc1NC(=O)COc1ccc(C(C)C)cc1	none
NC(=O)c1c(NC(=O)C2CC(=O)N(c3ccccc3)C2)sc2c1CCCC2 (centres undefined)	ID4 SMM active
OCc1nc2ccccc2n1CCCOc1ccc(Br)cc1	mut p53 react 56
COc1cc2nccc(Oc3ccc(NC(=O)Nc4ccc(F)cc4F)c(F)c3)c2cc1OC	ID4 SMM active (no result: STK33 kin inh)
COc1ccc(CC(=O)n2nc(-c3ccc(Cl)cc3)nc2NCc2ccco2)cc1OC	mut p53 react 110 (no result: STK33 kin inh)
Cc1cc(C(=O)NCc2ccco2)c2cc(F)ccc2n1	none
Cn1c(SCC(=O)Nc2sc3c(c2C#N)CCCC3)nnc1-c1ccc(Cl)cc1Cl	none
Cc1ccc(Oc2ccc(NC(=O)CN3C(=O)C4C5C=CC(C6CC56)C4C3=O)cc2)cc1 (centres undefined)	none
C=CCNC(=O)[C@@H]1[C@H]2C(=O)O[C@H](c3ccccc3)[C@H](c3ccccc3)N2[C@H](c2ccc(OCCO)cc2)[C@@]12C(=O)Nc1ccc(C#CCNC(N)=O)cc12	STK33 kin inh 20 (no result: mut p53 react)
Clc1ccc2ncnc(NCc3ccc4c(c3)OCO4)c2c1	none (no result: ID4 SMM)
C[C@@H]1CN([C@@H](C)CO)C(=O)c2cc(NC(=O)CCCN(C)C)ccc2O[C@@H]1CN(C)S(=O)(=O)c1cccs1	none (no result: mut p53 react, ID4 SMM)
CCOc1ccc(NC(=O)CSc2ncccn2)cc1	mut p53 react 54
CC(=O)c1cccc(NC(=O)CSc2nccc(C)n2)c1	none
COC(=O)c1ccccc1NC(=O)COc1ccc(C(C)(C)C)cc1Br	none
C#Cc1cccc(Nc2ncnc3cc(OC)c(OC)cc23)c1	STK33 kin inh 23
COc1cc2ncnc(Nc3ccc(OCc4ccccc4)cc3)c2cc1OC	none (no result: ID4 SMM)
C=CC(CO)NS(=O)(=O)c1ccc(Br)cc1 (centres undefined)	none (no result: mut p53 react, STK33 kin inh)
COc1cc(O)c(C(=O)/C=C/c2ccc(OC)c(OC)c2)c(OC)c1	none
Cc1c(Cl)cccc1NC(=O)CN(c1ccc2c(c1)OCCO2)S(C)(=O)=O	none
CC(C)(C)c1ccc(OCCn2c(CO)nc3ccccc32)cc1	none
Cc1ccc([N+](=O)[O-])cc1N(CC(=O)Nc1ccc(I)cc1)S(C)(=O)=O	none
CCOc1ccccc1C(=O)Nc1ccc(S(=O)(=O)Nc2ccccn2)cc1	STK33 kin inh 24
O=C(COc1ccccc1)Nc1cccc(-c2nc3c(ccc4ccccc43)o2)c1	none
C(=NCc1ccco1)c1cn(-c2ccccc2)nc1-c1ccccc1	none (no result: mut p53 react, ID4 SMM)
Cc1ccc(Cl)c(OCC(=O)NCc2ccco2)c1	mut p53 react inconclusive
